Data on ten compounds can be found in PubChem BioAssay (NCI).

About 83,000 compounds went through this panel and 20% of them were active in at least one assay; those are over-represented in the sample as a whole.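 Growth was measured after 48 h exposure to one concentration of compound in 96-well plates. Values under 10 count as active.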 Values without a mark were called inactive. The source made the active and inactive calls.

The assay relates to SK-MEL-28 melanoma. Briefly: NCI-60 one-dose screen, 48 h (100 = growth as untreated, 0 = no growth, -100 = all killed). Conditions: 10 µM unless noted.
Take `COc1cc(C(=O)c2c(N)ncn2-c2ccccc2)cc(OC)c1OC`: the growth was 91.7%.
The figure for `CCn1c2ccc(O)cc2c2c(C)c3c[n+](C(C)C)ccc3c(C)c21` is 22.8%; for `Cc1cc2nc(-c3c(-c4ccc(F)cc4)nc4sccn34)[nH]c2cc1C` it is 95.2%; for `Oc1c(I)cc(-c2nc3ccccc3s2)cc1CN(Cc1ccccn1)Cc1ccccn1` it is 37.5%.
Next, `CC(C)(CO)N(CCO)CCO`: 103%; `CC1(C)CC[C@]2(C(=O)N3CCOCC3)CC[C@]3(C)C(=CC[C@@H]4[C@@]5(C)C/C(=C/c6ccncc6)C(=O)C(C)(C)[C@@H]5CC[C@]43C)[C@@H]2C1`: -14.4% (active).
Next, `Cc1cccc(NC(=O)CSc2nc3ccc([N+](=O)[O-])cc3[nH]2)c1`: 80.7%.
For the compound `COc1ccc(-c2oc(=O)ccc2-c2cc(OC)c(OC)c(OC)c2)cc1O`, the growth was 39.3%.
The figure for `O=C(O)c1cccc(N/C=C/C(=O)c2cc3cc(Br)ccc3oc2=O)c1` is 104%; for `CC[C@H](C)[C@H](NC(=O)[C@H](CCCNC(=N)N)NC(=O)[C@H](Cc1c[nH]c2ccccc12)NC(=O)[C@@H](NC(=O)[C@H](CCCCN)NC(=O)[C@H](CCCCN)NC(=O)[C@@H](NC(=O)[C@@H](NC(=O)[C@@H](NC(=O)[C@H](CCCCN)NC(=O)[C@H](Cc1ccccc1)NC(=O)[C@H](CCCCN)NC(=O)[C@H](CCCCN)NC(=O)[C@H](Cc1ccccc1)NC(=O)[C@@H](NC(=O)[C@@H](N)CCCCN)[C@@H](C)CC)[C@@H](C)O)[C@@H](C)CC)[C@@H](C)CC)C(C)C)C(=O)N[C@@H](Cc1ccccc1)C(=O)NCC(=O)N[C@@H](CCCNC(=N)N)C(=O)N[C@@H](Cc1ccccc1)C(N)=O` it is -31.7% (active).
